For some assays here: Entries with a potency or affinity are not part of this list.

Holding throughout (set-up): scale not given: direction of the effect not stated beside the values
The target in experiment [1] is Protein translocase subunit SecA (Escherichia coli (strain K12)) (UniProt P10408). Nature of the experiment: Assay to Identify E. coli SecA ATPase Inhibitors. It counts as functional. Particulars: 30 µM.
For experiment [2], the target named is T1, Ubiquitin-activating enzyme e1, putative (Leishmania donovani (strain BPK282A1)) (UniProt E9BSI1).
T1 sequence (whole entry): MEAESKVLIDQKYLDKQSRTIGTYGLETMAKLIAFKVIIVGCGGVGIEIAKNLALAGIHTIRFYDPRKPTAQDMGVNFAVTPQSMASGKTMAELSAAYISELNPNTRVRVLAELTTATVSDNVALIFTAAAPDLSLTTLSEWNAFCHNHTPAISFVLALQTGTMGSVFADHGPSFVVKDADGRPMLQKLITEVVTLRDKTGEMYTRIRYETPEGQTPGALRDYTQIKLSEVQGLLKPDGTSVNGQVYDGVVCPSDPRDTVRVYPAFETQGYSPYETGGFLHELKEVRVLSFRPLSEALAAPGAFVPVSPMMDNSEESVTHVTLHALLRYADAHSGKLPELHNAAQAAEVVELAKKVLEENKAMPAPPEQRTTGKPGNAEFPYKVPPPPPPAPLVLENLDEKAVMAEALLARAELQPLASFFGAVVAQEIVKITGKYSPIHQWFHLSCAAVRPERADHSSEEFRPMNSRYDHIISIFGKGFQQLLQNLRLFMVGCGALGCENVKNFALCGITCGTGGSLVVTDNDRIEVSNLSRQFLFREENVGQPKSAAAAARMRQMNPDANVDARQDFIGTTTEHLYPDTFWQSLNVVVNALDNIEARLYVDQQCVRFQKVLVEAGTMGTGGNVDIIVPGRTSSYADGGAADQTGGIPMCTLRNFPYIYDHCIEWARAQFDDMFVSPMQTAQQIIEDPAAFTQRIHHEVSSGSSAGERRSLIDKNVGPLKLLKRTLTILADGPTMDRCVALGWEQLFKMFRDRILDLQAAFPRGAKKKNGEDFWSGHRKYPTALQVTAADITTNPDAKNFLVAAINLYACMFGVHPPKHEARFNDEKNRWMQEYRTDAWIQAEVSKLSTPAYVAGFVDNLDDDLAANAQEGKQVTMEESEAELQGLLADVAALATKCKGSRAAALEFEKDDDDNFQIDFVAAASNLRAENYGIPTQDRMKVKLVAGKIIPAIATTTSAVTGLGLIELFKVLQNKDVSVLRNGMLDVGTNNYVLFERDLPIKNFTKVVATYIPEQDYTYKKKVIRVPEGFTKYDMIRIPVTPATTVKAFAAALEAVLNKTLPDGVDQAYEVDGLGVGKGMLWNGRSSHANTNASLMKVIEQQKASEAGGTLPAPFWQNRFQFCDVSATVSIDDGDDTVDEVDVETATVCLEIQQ
The experiment is described as follows: Leishmania donovani Ubiquitin Activating Enzyme (LdE1). It counts as functional. The conditions noted are these: 30 µM.

For experiment [3], the target named is AMP-activated protein kinase, AMPK (Homo sapiens) (UniProt P54646+O43741+P54619+Q9UGJ0+Q9Y478+Q13131+Q9UGI9). Nature of the experiment: AMP-dependent Kinase enzyme assay. An in vitro enzyme assay that detects ADP turnover that is directly proportional to AMPK activity. This uses naive AMPK that is activated during the assay with MK-8722. It counts as functional. Particulars: 30 µM.

Experiment [4] addresses Sialic acid-binding Ig-like lectin 9 (Homo sapiens) (UniProt Q9Y336). The experiment is described as follows: Hs-Siglec9 ALPHAscreen SOP 20170721. The conditions noted are these: 10 µM. Background: Alpha assays give light when donor and acceptor beads are brought close together.
The next experiment has as its system Trypanosoma cruzi. Nature of the experiment: Trypanosoma cruzi phosphomannomutase and mannose-1-phosphate guanylyltransferase assay. It counts as functional. Particulars: 10 µM.
For experiment [5], the target named is T2, Arginase-2, mitochondrial (Homo sapiens) (UniProt P78540).
T2 sequence (whole entry): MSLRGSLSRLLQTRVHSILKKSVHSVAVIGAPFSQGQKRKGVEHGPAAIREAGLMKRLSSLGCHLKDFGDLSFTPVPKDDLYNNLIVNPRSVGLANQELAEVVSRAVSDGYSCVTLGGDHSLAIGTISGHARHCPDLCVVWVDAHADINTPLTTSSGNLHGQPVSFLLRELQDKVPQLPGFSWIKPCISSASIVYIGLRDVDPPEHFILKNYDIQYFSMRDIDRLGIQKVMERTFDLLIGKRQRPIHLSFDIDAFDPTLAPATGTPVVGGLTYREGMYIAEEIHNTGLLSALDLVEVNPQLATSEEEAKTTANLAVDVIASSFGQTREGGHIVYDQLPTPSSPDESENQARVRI
The experiment is described as follows: in vitro enzyme assay to detect the production of urea directly proportional to the activity of Arginase II. Also: in the data most compounds retested in dose-response had high values. It counts as functional. The conditions noted are these: 33.3 µM.

The target in experiment [6] is T3, Proteasome subunit beta (Trypanosoma cruzi) (UniProt O96673).
T3 sequence (whole entry): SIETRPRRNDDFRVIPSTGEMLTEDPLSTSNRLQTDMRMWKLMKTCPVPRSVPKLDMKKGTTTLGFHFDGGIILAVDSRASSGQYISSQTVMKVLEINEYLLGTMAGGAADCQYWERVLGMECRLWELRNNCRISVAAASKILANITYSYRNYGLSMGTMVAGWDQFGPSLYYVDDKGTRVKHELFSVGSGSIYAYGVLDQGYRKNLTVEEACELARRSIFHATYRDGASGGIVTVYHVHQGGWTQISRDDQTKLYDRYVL
Nature of the experiment: Trypanosoma cruzi proteasome chymotrypsin-like activity (TcProtChymo) assay. Also: in the data most compounds retested in dose-response had high values. It counts as functional. The conditions noted are these: 9.37 µM.

For a further experiment, the species on record is Homo sapiens. Nature of the experiment: To identify inhibition of the IFN signalling (Jak-Stat) pathway via expression of an eGFP reporter gene under the control of an IFN-stimulated response element (ISRE) containing MxA promoter. It counts as functional. Particulars: 30 µM. On the technique in general: A reporter such as luciferase makes a cellular process visible.

Experiment [7] addresses T4, Tyrosyl-tRNA synthetase, putative (Trypanosoma cruzi (strain CL Brener)) (UniProt Q4DSP6).
T4 sequence (whole entry): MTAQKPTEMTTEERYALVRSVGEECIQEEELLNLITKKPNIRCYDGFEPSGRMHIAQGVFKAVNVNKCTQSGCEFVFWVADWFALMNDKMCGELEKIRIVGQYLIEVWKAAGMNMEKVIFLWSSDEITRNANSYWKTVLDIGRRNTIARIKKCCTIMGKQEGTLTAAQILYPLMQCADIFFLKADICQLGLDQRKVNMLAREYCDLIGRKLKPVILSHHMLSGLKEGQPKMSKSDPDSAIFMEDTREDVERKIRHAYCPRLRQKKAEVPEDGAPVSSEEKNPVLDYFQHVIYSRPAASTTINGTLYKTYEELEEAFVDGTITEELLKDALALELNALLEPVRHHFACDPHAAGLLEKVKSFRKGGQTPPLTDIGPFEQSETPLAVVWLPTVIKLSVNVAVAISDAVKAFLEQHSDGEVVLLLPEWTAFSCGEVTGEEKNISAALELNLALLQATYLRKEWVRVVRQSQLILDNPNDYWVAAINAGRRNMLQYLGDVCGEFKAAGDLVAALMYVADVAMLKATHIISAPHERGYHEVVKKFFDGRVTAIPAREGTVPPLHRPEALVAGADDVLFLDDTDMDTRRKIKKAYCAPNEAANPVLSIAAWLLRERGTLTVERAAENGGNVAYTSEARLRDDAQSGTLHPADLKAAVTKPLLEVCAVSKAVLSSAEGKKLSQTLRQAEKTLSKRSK
The experiment is described as follows: Trypanosoma cruzi tyrosyl tRNA synthetase (TcYRS) _High Tyrosine SOP. Also: in the data most compounds retested in dose-response had high values. The conditions noted are these: 30 µM. It counts as functional.

Experiment [8] concerns the target T4, Tyrosyl-tRNA synthetase, putative (Trypanosoma cruzi (strain CL Brener)). Nature of the experiment: Trypanosoma cruzi tyrosyl tRNA synthetase (TcYRS) SOP. The conditions noted are these: 30 µM. It counts as functional.
Experiment [9] addresses Chromo domain-containing protein 1 (Saccharomyces cerevisiae (strain ATCC 204508 / S288c) (Baker's yeast)) (UniProt P32657). The experiment is described as follows: ScCHD-1 Enzyme Inhibition Assay. Also: in the data most compounds retested in dose-response had high values. The conditions noted are these: 30 µM. It counts as functional.

Sequence of Protein translocase subunit SecA (Escherichia coli (strain K12)) (P10408 whole entry): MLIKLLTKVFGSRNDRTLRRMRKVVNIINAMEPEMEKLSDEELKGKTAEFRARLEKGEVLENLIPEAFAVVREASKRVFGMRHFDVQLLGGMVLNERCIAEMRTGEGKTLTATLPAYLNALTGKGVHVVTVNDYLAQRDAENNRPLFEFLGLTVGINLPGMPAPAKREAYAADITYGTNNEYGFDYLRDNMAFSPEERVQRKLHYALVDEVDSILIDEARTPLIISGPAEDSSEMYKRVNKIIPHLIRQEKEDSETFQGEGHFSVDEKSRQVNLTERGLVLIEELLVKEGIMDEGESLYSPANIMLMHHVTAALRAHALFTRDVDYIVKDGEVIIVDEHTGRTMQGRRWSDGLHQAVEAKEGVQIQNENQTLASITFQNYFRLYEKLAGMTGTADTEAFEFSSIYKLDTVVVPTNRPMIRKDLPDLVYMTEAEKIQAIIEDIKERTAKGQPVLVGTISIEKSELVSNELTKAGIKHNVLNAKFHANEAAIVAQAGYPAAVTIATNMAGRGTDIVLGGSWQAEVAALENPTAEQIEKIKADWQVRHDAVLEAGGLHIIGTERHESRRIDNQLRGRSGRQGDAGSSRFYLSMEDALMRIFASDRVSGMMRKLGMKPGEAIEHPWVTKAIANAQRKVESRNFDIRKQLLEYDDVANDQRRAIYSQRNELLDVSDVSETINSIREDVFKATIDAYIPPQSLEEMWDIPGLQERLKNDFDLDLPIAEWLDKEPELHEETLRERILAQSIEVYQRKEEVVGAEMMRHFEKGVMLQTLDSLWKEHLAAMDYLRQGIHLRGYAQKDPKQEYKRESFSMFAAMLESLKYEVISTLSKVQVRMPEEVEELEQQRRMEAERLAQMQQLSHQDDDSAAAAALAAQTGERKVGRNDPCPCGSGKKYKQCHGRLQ
Sequence of Sialic acid-binding Ig-like lectin 9 (Homo sapiens) (Q9Y336 whole entry): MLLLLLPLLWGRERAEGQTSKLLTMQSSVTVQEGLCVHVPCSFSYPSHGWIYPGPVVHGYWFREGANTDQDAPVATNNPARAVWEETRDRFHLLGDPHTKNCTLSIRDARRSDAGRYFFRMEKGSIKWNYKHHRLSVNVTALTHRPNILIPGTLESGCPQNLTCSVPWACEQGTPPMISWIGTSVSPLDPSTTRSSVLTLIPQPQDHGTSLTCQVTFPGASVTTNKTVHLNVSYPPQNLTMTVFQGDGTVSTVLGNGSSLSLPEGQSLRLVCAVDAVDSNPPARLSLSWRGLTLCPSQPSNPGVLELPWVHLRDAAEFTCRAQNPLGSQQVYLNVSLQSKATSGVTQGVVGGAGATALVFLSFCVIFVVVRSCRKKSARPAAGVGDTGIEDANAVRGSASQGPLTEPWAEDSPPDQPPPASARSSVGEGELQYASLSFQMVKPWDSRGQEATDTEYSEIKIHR
Sequence of Chromo domain-containing protein 1 (Saccharomyces cerevisiae (strain ATCC 204508 / S288c) (Baker's yeast)) (P32657 whole entry, the tested form may be a part): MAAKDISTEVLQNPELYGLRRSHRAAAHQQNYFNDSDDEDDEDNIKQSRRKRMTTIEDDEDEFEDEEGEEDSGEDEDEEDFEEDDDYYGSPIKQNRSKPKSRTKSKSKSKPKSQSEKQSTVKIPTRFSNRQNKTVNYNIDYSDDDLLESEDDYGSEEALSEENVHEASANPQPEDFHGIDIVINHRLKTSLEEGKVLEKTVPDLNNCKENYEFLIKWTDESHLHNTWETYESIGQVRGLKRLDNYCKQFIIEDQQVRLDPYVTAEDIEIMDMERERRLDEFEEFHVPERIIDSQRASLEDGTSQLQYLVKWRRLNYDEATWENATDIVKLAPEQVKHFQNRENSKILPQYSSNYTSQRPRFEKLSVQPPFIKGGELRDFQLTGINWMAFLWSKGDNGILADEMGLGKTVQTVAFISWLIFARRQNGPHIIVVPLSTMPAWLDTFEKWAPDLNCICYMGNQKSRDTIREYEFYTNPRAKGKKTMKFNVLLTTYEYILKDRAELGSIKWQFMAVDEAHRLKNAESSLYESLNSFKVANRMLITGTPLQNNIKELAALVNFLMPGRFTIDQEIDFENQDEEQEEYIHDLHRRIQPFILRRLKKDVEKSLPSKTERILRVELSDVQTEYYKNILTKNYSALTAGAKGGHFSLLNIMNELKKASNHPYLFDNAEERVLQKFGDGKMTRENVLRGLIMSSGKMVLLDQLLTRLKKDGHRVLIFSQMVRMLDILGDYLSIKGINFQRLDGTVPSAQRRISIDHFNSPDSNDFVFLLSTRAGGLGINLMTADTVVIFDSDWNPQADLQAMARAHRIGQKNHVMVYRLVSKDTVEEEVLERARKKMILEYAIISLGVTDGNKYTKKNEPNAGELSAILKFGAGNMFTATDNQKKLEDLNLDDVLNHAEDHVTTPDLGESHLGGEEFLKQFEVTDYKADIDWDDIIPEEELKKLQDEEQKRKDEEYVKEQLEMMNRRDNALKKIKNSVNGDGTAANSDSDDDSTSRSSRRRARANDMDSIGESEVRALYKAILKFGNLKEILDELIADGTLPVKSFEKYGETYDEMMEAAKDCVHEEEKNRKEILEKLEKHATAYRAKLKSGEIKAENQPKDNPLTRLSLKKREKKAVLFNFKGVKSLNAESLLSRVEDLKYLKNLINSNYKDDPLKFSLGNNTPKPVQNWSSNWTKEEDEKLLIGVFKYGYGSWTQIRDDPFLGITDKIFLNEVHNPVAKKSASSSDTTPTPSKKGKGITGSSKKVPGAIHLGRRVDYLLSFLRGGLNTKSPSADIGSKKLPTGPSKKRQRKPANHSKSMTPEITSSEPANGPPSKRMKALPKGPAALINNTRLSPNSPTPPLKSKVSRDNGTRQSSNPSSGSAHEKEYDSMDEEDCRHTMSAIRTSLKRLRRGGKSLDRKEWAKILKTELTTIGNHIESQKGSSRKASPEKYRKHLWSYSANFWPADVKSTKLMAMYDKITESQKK

For the molecule `Cc1nc(COC[C@]23COC[C@H]2CN(Cc2ccoc2)C3)cs1`, the Percent Effect in experiment [1] is -4.99%; in [2], 0%; in experiment [3], -4.16%; in [4], 13.2%; with Trypanosoma cruzi, 6.94%; in experiment [5], 0.248%. Besides, the Percent Effect in [6] is -2.49%; in the experiment filed under Homo sapiens, -33.4%; in experiment [7] it was 3.23%; in experiment [8], 11.1%; in experiment [9], -1.94%.
With `C[C@@H]1CN(C(=O)c2ccc(C#N)nc2)C[C@@]1(O)C1CC1`, the Percent Effect in experiment [1] is -4.79%; in experiment [2], 13.5%; in experiment [3], -4.57%; in experiment [4] it was 30.4%; in the experiment with Trypanosoma cruzi, 9.65%; in [5], -1.91%. The Percent Effect was 5% in experiment [6]; 1.76% in the experiment listed under Homo sapiens; 2.65% in experiment [7]; 14.6% in experiment [8]; -12.3% in experiment [9].
For the molecule `CC(C)Oc1ccccc1CNC(=O)N1CCC(n2cncn2)CC1`, the Percent Effect in experiment [1] was -9.7%; in experiment [2], 11.4%; in experiment [3], -5.06%; in experiment [4], -3.04%; in the experiment with Trypanosoma cruzi, 3.79%; in experiment [5], -2.37%. Moreover, the Percent Effect is 17.3% in [6]; 7.86% in the experiment listed under Homo sapiens; 5.21% in experiment [7]; 12.7% in experiment [8]; -29.4% in [9].
In the case of `CCc1nccn1C1CCCN(C(=O)c2ccc(C(=O)NC)nc2)C1` (stereo not given), the Percent Effect in experiment [1] is 1.89%; in experiment [2] it was -2.6%; in experiment [3], 1.32%; in experiment [4], 2.31%; with Trypanosoma cruzi, -2.81%; in experiment [5], 4.63%. For the same molecule, the Percent Effect was 1.86% in [6]; 18.1% in the experiment listed under Homo sapiens; 1.94% in experiment [7]; 0% in experiment [8]; -4.59% in [9].
In the case of `CN1CC(=O)N(c2cccc(F)c2)CC12CCN(Cc1cccnc1)C2` (stereo not given), the Percent Effect in experiment [1] was 1.08%; in experiment [2], 7.79%; in experiment [3] it was 4.97%; in experiment [4], 4.25%; in the experiment with Trypanosoma cruzi, -2.46%; in experiment [5], 12.3%. Further, the Percent Effect in [6] was 12.9%; in the experiment filed under Homo sapiens it was 7.53%; in [7], 3.17%; in [8], 11.5%; in experiment [9] it was -1.97%.
Turning to `CN(C)C1CCN(C(=O)c2ccc(Cn3ccccc3=O)o2)CC1`, the Percent Effect in experiment [1] was -2.62%; in experiment [2], 8.11%; in experiment [3] it was 3.53%; in experiment [4], 12.9%; with Trypanosoma cruzi, 2.88%; in experiment [5], 0.924%. For the same molecule, the Percent Effect is 0% in experiment [6]; 5.91% in the experiment listed under Homo sapiens; 6.93% in experiment [7]; 23.2% in experiment [8]; -4.27% in [9].
As to `Cc1ccc(C)c(NC(=O)c2n[nH]c(-n3cnnc3)n2)c1`, the Percent Effect in [1] was -1.59%; in experiment [2] it was 6.67%; in [3], 0.649%; in experiment [4], 8.26%; in the experiment with Trypanosoma cruzi, 2.75%; in experiment [5] it was -2.64%. Further, the Percent Effect in experiment [6] is 9.24%; in the experiment filed under Homo sapiens, 18.5%; in experiment [7], 6.35%; in [8], 10.3%; in experiment [9], -4%.
Turning to `Cc1cc(C(=O)NCc2cccnc2OC(C)C)no1`, the Percent Effect is -2.03% in experiment [1]; 8.11% in [2]; -0.722% in experiment [3]; 4.58% in [4]; -5.19% in the experiment on Trypanosoma cruzi; 4.41% in experiment [5]. The Percent Effect in experiment [6] was 3.42%; in the experiment filed under Homo sapiens, 27.8%; in [7], 6.4%; in experiment [8], 13.6%; in [9] it was -0.257%.
For `CCn1cnnc1C1CCN(C(=O)c2cc3c(s2)CCC3)CC1`, the Percent Effect is -5.61% in experiment [1]; 20.2% in experiment [2]; -5.35% in experiment [3]; 8.78% in experiment [4]; 6.52% with Trypanosoma cruzi; -7.22% in experiment [5]. Moreover, the Percent Effect in experiment [6] was 20.2%; in the experiment listed under Homo sapiens, -5.6%; in experiment [7] it was 8.37%; in experiment [8], 21.5%; in experiment [9], -4.66%.
As to `Cn1ccc(CN2CCC(COC3CCCC3)CC2)cc1=O`, the Percent Effect in experiment [1] was -2%; in [2] it was -59.5%; in experiment [3] it was -8.16%; in experiment [4], 2.17%; in the experiment on Trypanosoma cruzi, 2.15%; in experiment [5], 3.66%. The Percent Effect was 11.2% in experiment [6]; 26.8% in the experiment listed under Homo sapiens; -10.4% in experiment [7]; 17.7% in experiment [8]; -25.3% in experiment [9].
